Source: PubChem BioAssay (National Center for Advancing Translational Sciences (NCATS))
The list is not random: actives were taken first. Their share in the collection is about 6.1%.
DRD3 antagonist – antagonists of human D3 dopamine receptor; D3R cells, DiscoveRx beta-arrestin luminescence, antagonist mode; active compounds read low; max response, negative = inhibition, %; 360,000 compounds, 2.5% hits; AID 652054; in the data active = max response below about -50%; inconclusive = no clear call, values can overlap the other calls; also: % is scaled to controls: 0 for no effect and ±100 for the full control effect
Target sequence (P35462 whole entry, looked up): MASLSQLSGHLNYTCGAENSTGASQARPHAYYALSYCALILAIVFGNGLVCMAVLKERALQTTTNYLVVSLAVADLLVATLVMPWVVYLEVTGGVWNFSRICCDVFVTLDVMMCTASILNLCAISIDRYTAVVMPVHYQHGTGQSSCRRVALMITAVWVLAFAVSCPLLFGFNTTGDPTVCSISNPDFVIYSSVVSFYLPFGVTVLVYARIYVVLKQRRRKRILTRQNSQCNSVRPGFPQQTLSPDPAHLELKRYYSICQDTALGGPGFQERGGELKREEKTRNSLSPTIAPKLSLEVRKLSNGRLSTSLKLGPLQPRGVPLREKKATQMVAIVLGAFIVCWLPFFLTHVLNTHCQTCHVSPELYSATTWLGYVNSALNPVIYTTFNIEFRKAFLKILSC
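Cells expressing the human receptor were seeded at 1500 cells/well, incubated overnight at 37 degrees C in 5% CO2, then exposed to library compounds with dopamine controls for 90 minutes at 37 degrees C before luminescent detection.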
D1 antagonist – human D1 dopamine receptor antagonism; HEK293 TREx D1 cells, calcium flux, dopamine EC80; active compounds read low; activity change, negative = inhibition, % at 10 µM; 360,000 compounds, 3.2% hits; AID 504652; in the data active = activity change below about -30%; also: % is scaled to controls: 0 for no effect and ±100 for the full control effect
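Inducible Hek293 Trex D1 cells (tetracycline, overnight, 30 C). Calcium dye 30–90 min RT. Antagonist mode: EC80 dopamine added after 180 s compound read.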
D1 agonist – human D1 receptor agonism; HEK293 T-REx D1 cells, calcium flux, agonist mode; activation, % at 2 µM; 360,000 compounds, 1% hits; P21728; in the data active = activation above about 30%; also: 0% is about no effect
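Inducible HEK293 T-REx D1 cells, force-coupled to calcium signalling, were plated at 4000 cells/well with tetracycline and held overnight at 30 C. After no-wash calcium dye loading, compound-evoked calcium rise over 180 s flagged agonists.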
D1 PAM – potentiators of human D1 dopamine receptor | 360,000 compounds, 0.036% hits | P21728 | AID 504651 | potentiation, % at 10 µM | HEK293 TREx D1 cells, calcium flux, dopamine EC20 potentiation; in the data active = potentiation above about 30%; also: 0% is about no effect
D3 ag – agonists of human D3 dopamine receptor | D3R DiscoveRx beta-arrestin cells, luminescence, 90 min | max activation, % | 410,000 compounds, 0.58% hits | AID 652048; in the data active = max activation above about 30%; also: 0% is about no effect
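Cells at 1500/well, incubated overnight, then treated with pinned compounds (dopamine as control) for 90 min at 37 degrees C. DiscoveRx reagent added for 30 - 60 minutes at room temperature; luminescence read.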
Numbers without * were called inactive; ? = inconclusive; · = no result given.

SMILES	DRD3 antagonist	D1 antagonist	D1 agonist	D1 PAM	D3 ag
CN(Cc1ccccc1)C(=O)C(=O)c1c[nH]c2ccccc12	24.5	·	·	·	2.3
CC1CCN(CCOc2cc(Cl)ccc2Cl)CC1	?	-59.0*	3.8	-4.2	-4.6
Cc1ccc(C2=NN(C(=O)CCC(=O)O)C(c3cccc([N+](=O)[O-])c3)C2)cc1 (stereo not given)	-57.6*	5.1	9.7	28.1	-15.5
Cc1ccc(S(=O)(=O)/N=C2/NC(=O)/C(=C/c3cc([N+](=O)[O-])ccc3O)S2)cc1	-4.8	34.4	218.0*	-0.1	6.1
COC(=O)c1[nH]c2cccc(OC)c2c1NC(=O)CCN1CCN(c2ccccc2OC)CC1	-90.2*	-39.0*	0.2	-10.8	-45.9
O=C(CSc1nc2[nH]ncc2c(=O)[nH]1)NCCc1ccccc1	16.3	-9.5	6.9	-3.3	1.0
COCCOC(=O)c1c(NC(=O)CNCc2ccco2)sc(C(N)=O)c1C	13.0	-34.6*	4.3	-5.2	-6.8
CCN(CC)S(=O)(=O)c1nnc(NC(=O)c2ccccc2Cl)s1	·	-5.8	0.9	-0.6	-9.9
O=C(Nc1ccc2nc(SCCOc3ccccc3Cl)sc2c1)c1cccs1	·	-28.5	7.4	-2.4	-0.2
CC1CN(CC(O)COc2ccccc2C(C)(C)C)CC(C)O1 (stereo not given)	-6.0	-30.7*	123.7*	-3.4	0.8
CCOc1cc(/C=C2\CCCc3c2nc2ccccc2c3C(=O)O)ccc1OC	14.0	-6.1	411.2*	17.9	-10.8
COc1ccc(CCNc2oc(Cc3cccc4ccccc34)nc2C#N)cc1OC	-60.1*	-13.0	9.6	-5.3	4.6
CCCCn1nnnc1C(C1CC1)N1CCN(C/C=C/c2ccccc2)CC1 (stereo not given)	-136.6*	·	·	·	-12.7
Cc1c(C(=O)Nc2ccncc2)sc2nc(-c3ccccc3)cn12	12.8	-33.5*	16.9	-7.7	3.4
COc1cccc(OC)c1C(=O)Nc1ccc2c(c1)Cc1ccccc1-2	-17.9	-10.5	6.7	-4.3	-6.3
COc1ccc(C(CCNCc2ccccc2)c2ccc(F)cc2)cc1 (stereo not given)	-15.0	3.9	28.6	-4.2	-8.7
CC(C)(C)N(Cc1ccccc1)C(=O)COC(=O)c1ccccc1SCC(=O)N1CCCC1	32.3	-37.6*	0.0	-5.5	5.4
CCC(C)c1ccccc1OCCn1ccnc1 (stereo not given)	0.0	-34.4*	7.2	-5.5	0.4
CN1CCN(C(c2ccccc2Cl)c2sc3nc(-c4ccco4)nn3c2O)CC1 (stereo not given)	·	·	6.4	-1.6	-8.6
CCN(CC)S(=O)(=O)c1cc(NC(=O)CSCc2c(C)noc2C)ccc1C	10.4	·	·	·	-0.4
O=S(=O)(c1ccc(F)cc1)c1snnc1-c1ccccc1	-18.5	-4.6	5.5	-1.5	7.9
C=CCn1c(SCC(=O)/C(C#N)=C(\C)N)nnc1C1CCCCC1	1.8	-74.6*	2.0	-8.4	-4.9
N#Cc1ccc(COC(=O)C2CC(=O)N(CCc3ccccc3)C2)cc1 (stereo not given)	-17.8	-1.7	11.7	3.8	4.7
CC(OC(=O)c1ccc2c(=O)n3c(nc2c1)CCCCC3)C(=O)Nc1ccc(F)cc1Cl (stereo not given)	5.7	-37.0*	0.2	-4.2	3.5
CCOc1ccc(C(=O)Nc2cccc(C(=O)OCc3cc(=O)n4nc(C5CC5)sc4n3)c2)cc1	·	-4.6	3.7	0.3	0.5
SMILES	DRD3 antagonist	D1 antagonist	D1 agonist	D1 PAM	D3 ag
COc1ccc(NC(=O)c2cc(=O)c3ccc(C)c(C)c3o2)cc1Cl	·	-7.6	3.7	-0.2	9.1
O=C1CCCN1CCCNC(=S)Nc1ccccc1	6.3	-38.2*	4.8	-2.6	13.3
COc1cccc(-c2nn(C)c3sc(C(=O)NCCc4ccc(Cl)cc4)cc23)c1	·	-2.6	3.4	-1.2	5.3
COc1cc(-c2c(-c3ccsc3)sc3ccccc23)cc(OC)c1OC	38.1	·	-1.7	-1.3	12.4
Cc1csc2nc(CNS(=O)(=O)c3ccc4c(c3)CCCC4)cn12	3.6	-60.2*	9.7	-16.6	12.3
COc1ccc(OCCCN2CCCC(C)C2)cc1 (stereo not given)	-60.5*	3.3	3.5	-13.6	-15.4
CN(C)CCNC(=O)c1cccc2ccc(-c3ccc(-c4ccccc4)cc3)nc12	-22.8	·	·	·	-16.8
CN(C)CCNC(=O)c1sc2nc(-c3ccccc3)cc(C(F)(F)F)c2c1N	15.5	3.5	36.7*	-4.3	-18.0
COc1cccc(OCCNCc2ccccc2)c1	-79.0*	-17.7	4.5	33.6*	-15.2
Cc1cc(C)cc(NC(=O)Cn2nnc(C(=O)Nc3cc(C)cc(C)c3)c2N)c1	·	-3.0	1.5	-1.4	-3.6
CCCc1ccc(OCC(=O)Nc2sc(C(=O)OCC)c(C)c2C(=O)OCC)cc1	·	20.9	5.1	0.2	-0.2
Cc1ccc(C(C)C)c(OCc2nn(CC(=O)c3ccc(OC(F)F)cc3)c3[n+]2CCCCC3)c1	-6.6	-11.8	91.0*	-5.8	-9.9
Clc1ccc(OCCOCCN2CCCCC2)c(Br)c1	46.2	-45.1*	19.8	-11.2	-1.7
O=C(NCCC(=O)N1CCc2ccccc21)c1ccco1	?	2.4	0.8	-1.1	-11.0
Cc1[nH]c(=O)[nH]c(=O)c1NC(=O)c1ccccc1[N+](=O)[O-]	15.5	·	·	·	6.6
Cc1ccc(-n2c(C)cc(/C=c3/sc4nc5ccccc5n4c3=O)c2C)cc1	36.9	-0.6	0.6	4.3	5.5
CC(=O)Nc1ccc(NC(=O)C2Cc3c(-c4cccc(C(C)=O)c4)ccnc3O2)cc1 (stereo not given)	0.0	·	·	·	-10.0
CC(=O)c1sc(NC(=O)c2ccc(C(C)(C)C)cc2)nc1C	-7.5	-16.9	1.2	-4.3	-1.9
Cc1ccc(NC(=O)CS(=O)CC(=O)N(c2ccccc2F)C(C)C(=O)NC2CCCC2)cc1 (stereo not given)	-2.7	15.7	2.0	-10.8	14.8
COc1cccc(C=Nc2ccccc2C(=O)Nc2nccs2)c1OC	-73.7*	-17.6	2.2	-2.8	-3.8
COc1ccc(CCNc2oc(COc3ccc(Br)cc3)nc2C#N)cc1OC	6.9	-32.5*	1.6	·	1.9
Cc1c(C(=O)N2CCN(c3ncccn3)CC2)oc2c(Cl)cccc12	38.0	2.4	5.7	1.4	7.2
